From PubChem BioAssay AID364 (The Scripps Research Institute Molecular Screening Center, 2006)
About 50 (2%) of roughly 3,300 compounds were called active. These entries were drawn from the full list. Measured potencies and affinities stand elsewhere. A number with no mark means an inactive call.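 The calls were made as follows: active = concentration giving half-maximal inhibition at or below 20 micromolar; inactive = half-maximal concentration above 20 micromolar, or not dose tested.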

Experiment: Jurkat cell viability reduction – Jurkat E6.1, NIH starter set, primary screen (AID 364);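 also: 100% = cells treated with 4 µM doxorubicin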
Conditions: Jurkat E6.1 viability, ATP luminescence, 48 h; at 4 µM; stronger effect = higher value
CCCOc1ccc(N2C(=O)CC(N(CCC)C(=O)CCC(=O)O)C2=O)cc1 (stereo unspecified) showed an inhibition of -0.8%.
Work on COc1cccc(/C(O)=C2/C(=O)C(=O)N(CCN(C)C)C2c2ccc(Br)cc2)c1 (stereo unspecified) yielded an inhibition of -1.9%.
With CCOc1ccc(Br)cc1CC(=O)O the inhibition was 13.6%.
In the case of O=C(C(c1ccccc1)N1CCOCC1)N1CCOCC1 (stereo unspecified), the inhibition is reported as -13.4%.
With Cc1cc2c(c(=O)n1Cc1ccccn1)C(c1ccc3c(c1)OCO3)C(C#N)=C(N)O2 (stereo unspecified) the inhibition was -0.2%.
In the case of CCCCCOc1ccc(Cl)cc1CN1CCOCC1, the inhibition is reported as -0.4%.
With COc1cccc(C2/C(=C(\O)c3ccc(OC)c(OC)c3)C(=O)C(=O)N2c2cc(C)on2)c1 (stereo unspecified) the inhibition was -14.4%.
Compound Cc1cc(C)nc(N(C#N)S(=O)(=O)c2ccccc2Cl)n1 has an inhibition of 1%.
Compound COc1ccc(OC)c(NC(=O)CSC2=C(C#N)C(c3ccco3)C3=C(CCCC3=O)N2)c1 (stereo unspecified) has an inhibition of 4.8%.
Compound COc1ccc(NC(=O)CSC2=C(C#N)C(c3ccco3)C3=C(CCCC3=O)N2)c(OC)c1 (stereo unspecified) has an inhibition of 1.6%.
With Cc1c(N2C(=O)SC(CC(=O)O)C2=O)c(=O)n(-c2ccccc2)n1C (stereo unspecified) the inhibition was -2.7%.
In the case of CC(=O)C1(C)OC(N)=C(C#N)C(c2ccccc2)C1(C#N)C#N (stereo unspecified), the inhibition is reported as 5.6%.
With COc1ccc(N2C(=O)C3C(C2=O)C2C=CC3C23CC3)c(OC)c1 (stereo unspecified) the inhibition was 0.8%.
COc1ccccc1NC(=O)Nc1nnc(C(C)C)s1 showed an inhibition of 9.4%.
COc1ccc(OC)c(C2=Nn3c(nnc3C3CCCCC3)SC2)c1 gave an inhibition of 5.2%.
Compound c1ccc(-c2nnc3n2N=C(c2ccc4c(c2)OCO4)CS3)nc1 has an inhibition of -6.9%.
CC(=O)[C@H]1[C@@H]2C(=O)N(c3cccc(Cl)c3)C(=O)[C@@H]2[C@H]2c3ccccc3C=CN21 gave an inhibition of -1.9%.
Compound CCOC(=O)CNS(=O)(=O)c1cc(-c2nn(C)c(=O)c3ccccc23)ccc1C has an inhibition of 1.1%.
C=C(C)CC1N(c2cccc(OC)c2)C(=O)[C@@H]2C(C(=O)O)[C@H]3C=C[C@@]12O3 (stereo partly specified) gave an inhibition of 5.9%.
CCCCOc1ccc(C(=O)Nc2ccc(N3CCN(C(C)=O)CC3)cc2)cc1 showed an inhibition of 6.7%.
Compound COc1ccc(C(=O)CSC2=C(C#N)C3(CCCCC3)C(C#N)=C(N)N2)cc1 has an inhibition of 4.2%.
For N#CC1=C(N)NC(SCc2ccc(Cl)cc2)=C(C#N)C12CCCCC2, the inhibition was 7.9%.
Work on Cc1csc(SCCn2c(Br)nc3c2c(=O)[nH]c(=O)n3C)n1 yielded an inhibition of -4.7%.
For N#CC1=C(N)C(C#N)(C#N)[C@H](c2ccncc2)[C@H]2CN(C(=O)OCc3ccccc3)CC=C12, the inhibition was 2.4%.
With COCCOC(=O)c1c(C)nc(SCC(=O)Nc2ccc(C)cc2)c(C#N)c1-c1ccco1 the inhibition was 13.5%.
In the case of O=C(CSc1nnc(-c2ccco2)c(-c2ccco2)n1)Nc1ccccc1, the inhibition is reported as 0.1%.
For C=CCN(C)CCCNC(=O)/C=N/O, the inhibition was 2.4%.
Compound CN(CCOC(=O)c1ccc2c(c1)OCCO2)Cc1ccccc1 has an inhibition of -9.3%.
Compound O=C(CC(c1ccco1)S(=O)(=O)c1ccccc1)c1ccc(F)cc1 (stereo unspecified) has an inhibition of -1%.
c1cncc(-c2nnc3sc(-c4ccco4)nn23)c1 gave an inhibition of 7.6%.
For COc1cc(-c2nn3c(-c4cccnc4)nnc3s2)cc(OC)c1OC, the inhibition was 3.2%.
In the case of Cc1c(NS(=O)(=O)c2cccc3nsnc23)c(=O)n(-c2ccccc2)n1C, the inhibition is reported as -5.3%.
CCN(CC)CCN1C(=O)C(O)=C(C(C)=O)C1c1ccc(OC)c(OC)c1 (stereo unspecified) showed an inhibition of -15.9%.
Work on Cc1ccc2cc(CNC(C)(C)C)c(=O)[nH]c2c1 yielded an inhibition of 7.6%.
Cn1c(=O)cc(NCc2ccccc2)[nH]c1=O gave an inhibition of -8.6%.
Compound CCc1c(C)c(C#N)c2nc3ccccc3n2c1-n1nc(C)cc1C has an inhibition of -5.3%.
COCc1cc(C)nc(SCC(=O)Nc2ccc(C)c(C)c2)c1C#N gave an inhibition of -5.4%.
Compound CCc1nc2c(sc3nc(N4CCOCC4)c4c(c32)CC(C)(C)OC4)c(=O)o1 has an inhibition of -2%.
Compound CN(C)CCCN1C(=O)C(=O)/C(=C(/O)c2ccccc2)C1c1ccccn1 (stereo unspecified) has an inhibition of 8.4%.
In the case of c1ccc(C2=Nn3c(nnc3-c3ccccn3)SC2)cc1, the inhibition is reported as -9.2%.
Work on CCOc1ccc(C2=Nn3c(nnc3-c3cccnc3)SC2)cc1 yielded an inhibition of 2.1%.
Work on Cc1cccc(-c2nnc3n2N=C(c2ccccc2)CS3)c1 yielded an inhibition of 13.9%.
Work on COc1ccc(C2=Nn3c(nnc3-c3cccnc3)SC2)cc1OC yielded an inhibition of -8.2%.
Compound CCOc1ccc(C2=Nn3c(nnc3-c3ccccn3)SC2)cc1 has an inhibition of 2.6%.
Work on CCOc1ccc(-c2nnc3sc(-c4ccccc4OC)nn23)cc1 yielded an inhibition of 1.2%.
COc1ccc(OC)c(C2=Nn3c(nnc3-c3ccco3)SC2)c1 gave an inhibition of -10.8%.
Work on COc1ccc(C2=Nn3c(nnc3-c3ccccn3)SC2)cc1OC yielded an inhibition of 2.3%.
For CC1(C)CC(=O)C2=C(C1)N(CC1CCCO1)C(=O)C2(O)C(F)(F)F (stereo unspecified), the inhibition was 7.7%.
COc1ccc(-c2nc3n(n2)C(=O)CC(c2ccco2)S3)cc1 (stereo unspecified) showed an inhibition of -1.6%.
Cc1cc(NCC2CCCO2)n2c(nc3ccccc32)c1C#N (stereo unspecified) gave an inhibition of 15.2%.
Work on CCOC(=O)NC(Nc1sc2c(c1C(N)=O)CCCC2)(C(=O)OCC)C(F)(F)F (stereo unspecified) yielded an inhibition of 2.5%.
CC(C)c1cc(NCCN2CCOCC2)n2c(nc3ccccc32)c1C#N gave an inhibition of 14.6%.
O=P(Cc1nnco1)(c1ccccc1)c1ccccc1 gave an inhibition of 1%.
In the case of CC(=O)Oc1ccccc1C1OCCN1C(C)=O (stereo unspecified), the inhibition is reported as -17.2%.
With Cc1ccc2nc(C(F)(F)F)c(C#N)c(N)c2c1 the inhibition was 11.8%.
C/C(NC(=O)c1ccccc1F)=C1\C(=O)C[C@@H]2[C@H]1C2(C)C gave an inhibition of -12.7%.
Cc1ccc(S(=O)(=O)NC(=O)NCc2ccc3c(c2)OCO3)cc1 gave an inhibition of 7.5%.
For CCN=C1SC(C(=O)Nc2ccc(Cl)c(Cl)c2)CC(=O)N1CC (stereo unspecified), the inhibition was -3.4%.
For O=C(OCCN1CCOCC1)c1ccc(OCCN2CCOCC2)cc1, the inhibition was -3.3%.
Compound Cn1c(/C(C#N)=C/Nc2ccccn2)nc2ccccc21 has an inhibition of -8.5%.
Work on Cc1cc(=O)oc(C)c1C(=O)NC12CC3CC(CC(C3)C1)C2 yielded an inhibition of 0.6%.
In the case of COc1ccc2c(c1OC)C(=O)OC2C1c2c(cc3c(c2OC)OCO3)CCN1C (stereo unspecified), the inhibition is reported as 2.6%.
O=C(O)CC(C(=O)OCC1CCCO1)N1CCOCC1 (stereo unspecified) gave an inhibition of 11.6%.
In the case of COc1nc(N(C)S(=O)(=O)c2ccc(C)cc2)nc(C)c1Cl, the inhibition is reported as 2.3%.
COc1cccc(OC)c1-c1nn2c(-c3ccco3)nnc2s1 gave an inhibition of -5.6%.
Cc1ccc2[nH]c(CCN(C)C)c(CC#N)c2c1 gave an inhibition of -1%.
Work on Cn1c(=O)oc2cc(C(=O)c3ccccc3)ccc21 yielded an inhibition of -2.2%.
Work on CC(=O)Nc1ccc(Oc2ccc3nc(C)[nH]c3c2)cc1 yielded an inhibition of 6.6%.
With CCC(=O)Nc1nc(C)c(Oc2ccccc2)c(=O)[nH]1 the inhibition was -13.8%.
In the case of Cn1c(=O)n(C)c2cc(C(=O)c3ccccc3)ccc21, the inhibition is reported as -1.7%.
With CN1CCc2c(sc3ncn4nc(-c5ccccc5O)nc4c23)C1 the inhibition was 2.9%.
For CSc1cc(C)nc(N(C)C(C)=O)n1, the inhibition was -4.8%.
Work on CC1(c2cnc(Nc3ccccc3)s2)CCC(=O)O1 (stereo unspecified) yielded an inhibition of 3.7%.
For CC1CN(c2oc(-c3ccccc3Cl)nc2C#N)CC(C)O1 (stereo unspecified), the inhibition was -11.7%.
With COc1ccc(/C(O)=C2/C(=O)C(=O)N(CCCN(C)C)C2c2ccccc2)cc1Cl (stereo unspecified) the inhibition was 9.5%.
Work on COc1cccc(C2/C(=C(\O)c3ccc4c(c3)OCCO4)C(=O)C(=O)N2CCCN(C)C)c1OC (stereo unspecified) yielded an inhibition of -10.5%.
C=CCn1cnc2c(c1=O)c1nc3ccccc3nc1n2-c1ccc(Cl)cc1 showed an inhibition of -1.6%.
CCCOC(=O)CSC1=C(C#N)C(c2ccc3c(c2)OCO3)CC(=O)N1 (stereo unspecified) gave an inhibition of 29.3%.
Work on CCCCOC(=O)CSC1=C(C#N)C(c2ccc3c(c2)OCO3)CC(=O)N1 (stereo unspecified) yielded an inhibition of 6.5%.
With CSc1nc2[nH]c3c(c2c2nnnn12)CCCC3 the inhibition was 1.2%.
Compound CC(=O)Nc1cccc(NC(=O)CSc2nc(C)c(C)c(C)c2C#N)c1 has an inhibition of -4.8%.
For COc1cc(C2C3C(=O)N(c4ccc(F)cc4)C(=O)C3ON2c2ccccc2)ccc1O (stereo unspecified), the inhibition was 2.1%.
For COc1cccc(Cn2c(NCC(C)C)nc3c2c(=O)n(C)c(=O)n3C)c1, the inhibition was 10.8%.
In the case of CCCCNc1nc2c(c(=O)n(C)c(=O)n2C)n1Cc1cccc(OC)c1, the inhibition is reported as 35.2%.
CN(C)CCNC(=O)C12CC3(C)CC(C)(CC(C)(C3)C1)C2 gave an inhibition of -4.1%.
CCOc1cccc(NC(=O)C2CC(=O)NC(=Nc3ccccc3)S2)c1 (stereo unspecified) showed an inhibition of 15.4%.
With Cn1c(=O)[nH]c(=O)c2c1nc(Br)n2CCSc1nnnn1-c1ccccc1 the inhibition was -0.6%.
Compound ClC(Br)=C(n1cnc2ccccc21)n1cnc2ccccc21 has an inhibition of 3.1%.
With CC(=O)CCn1c(=O)n(CCC(C)=O)c(=O)n(CCC(C)=O)c1=O the inhibition was 4%.
In the case of Clc1ccc2c(c1)C(N1CCNCC1)=Nc1ccccc1O2, the inhibition is reported as 2.2%.
Work on CN1CCN(C2=Nc3ccccc3Oc3ccc(Cl)cc32)CC1 yielded an inhibition of 2.6%.
In the case of CC(C)CNC(=O)c1c(N)n(/N=C/c2cccnc2)c2nc3ccccc3nc12, the inhibition is reported as -0.2%.
Compound COc1cccc(C2C(C(=O)c3sc(C)nc3C)=C(O)C(=O)N2CCN2CCOCC2)c1OC (stereo unspecified) has an inhibition of 3.5%.
For CN(C)c1oc(-c2cccs2)nc1C#N, the inhibition was 5.5%.
For COc1ccc(-n2c(=O)c3c4c(sc3n3c(C)nnc23)CC(C)CC4)cc1 (stereo unspecified), the inhibition was -5%.
COc1ccc(Nc2nc(Nc3ccc(OC)cc3)nc(-n3[nH]c(=O)c(C)c3C)n2)cc1 gave an inhibition of 4.5%.
With COc1ccc(Nc2cc(C)nc3ccccc23)cc1 the inhibition was 6.3%.
Cc1[nH]c2ccc(F)cc2c(=O)c1SC(F)(F)C(F)C(F)(F)F (stereo unspecified) gave an inhibition of 1.9%.
For COc1ccc(C(=O)c2oc3nc(C)cc(C)c3c2N)cc1, the inhibition was -3.3%.
For C=CCn1c(SCc2c(F)c(F)c(F)c(F)c2F)nc(O)cc1=O, the inhibition was -3.4%.
Compound CC(C)C(C(=O)Nc1ncn[nH]1)N1C(=O)c2ccccc2C1=O (stereo unspecified) has an inhibition of 1%.
